# Test results: PubChem BioAssay AID485364 (National Center for Advancing Translational Sciences (NCATS), 2010)
# In all, about 360,000 compounds went through this assay and about 11,000 (3.1%) were called active. A call without a number means that no potency is given here. Another 4% or so got no clear call; they are omitted. Calls come from the whole dose curve; as a rule, active = well fitted inhibition curve with a large enough effect; inconclusive = small, poorly fitted or top-dose-only effect; inactive = no such curve, though single readings can be large or run the other way. For the sample, actives were picked, then their nearest neighbours and some compounds at random.
# Molecular target: Schistosoma mansoni thioredoxin glutathione reductase (TGR) (UniProt Q962Y6)
# Test: qHTS Assay for the Inhibitors of Schistosoma Mansoni Peroxiredoxins; note: nearly all actives have a fitted effect of over 60% in size
# Conditions: purified TGR, DTNB reduction, TNB absorbance 405 nm; series mostly up to 114 µM
# Method in brief: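 TGR 20 nM + NADPH 100 uM (dispensed conc.), cpd preinc 15 min RT; start with NADPH (500 uM addition) then DTNB (15 mM addition). Kinetic TNB absorbance, 405 nm filter. Four-parameter Hill fit across titration.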
# Potency is the fitted concentration of half-maximal effect.
row,SMILES,Potency
1,CCc1ccc2oc(-c3ccc(N)cc3)nc2c1,inactive
2,CCCCN=C1N/C(=C\c2ccco2)C(=O)N1c1ccccc1,20 µM (active)
3,CCC1CCCCN1C(=O)Nc1cccc(NC(=O)N2CCCCC2CC)c1 (configuration not stated),39.8 µM (active)
4,Cc1ccc(-c2nc(CS(=O)(=O)CC(=O)NCc3ccccc3Cl)c(C)o2)cc1,inactive
5,Fc1ccccc1Oc1ncnc2c1oc1ccccc12,inactive
6,O=C(NC1CCCCC1)c1ccc2c(c1)N(Cc1ccc(Cl)cc1)C(=O)c1ccccc1S2=O (configuration not stated),inactive
7,CC(C)(C)C1C/C(=C/c2ccco2)C(=O)/C(=C/c2ccco2)C1 (configuration not stated),39.8 µM (active)
8,COc1ccc(C(=O)NCCNc2ccc([N+](=O)[O-])cn2)cc1,inactive
9,O=C(CSc1ccc(-c2ccccn2)nn1)Nc1ccccc1,inactive
10,O=C(CSc1oc(-c2ccco2)nc1S(=O)(=O)c1ccc(Cl)cc1)c1ccccc1,inactive
11,Cc1ccc(-c2ccc(CCC(=O)O)n2-c2ccc(C(N)=O)cc2)cc1,12.6 µM (active)
12,O=c1c2ccccc2n(Cc2cccc(Cl)c2)c(=O)n1Cc1ccccc1,inactive
13,COc1ccc(C(c2nnnn2Cc2cccs2)N2CCN(c3ccccc3)CC2)cc1OC (configuration not stated),44.7 µM (active)
14,CN1CCc2nc(SC(C(=O)O)c3ccccc3)c(C#N)c(-c3cccs3)c2C1 (configuration not stated),39.8 µM (active)
15,C/C(=N\Nc1ncc(Cl)cc1Cl)c1ccc(S(=O)(=O)NCc2ccco2)cc1,inactive
16,O=C(NC(=S)Nc1cccc2c(O)cccc12)c1cccc(Br)c1,inactive
17,COC(=O)c1ccccc1NC(=O)C(Cc1ccccc1)N1Cc2ccccc2C1=O (configuration not stated),inactive
18,Cc1ccc(Nc2c(-c3ccc(C)cc3)nc3cnccn23)cc1,inactive
19,COc1ccc(OC)c(CNC(=O)c2c3c(nc4ccccc24)C(=O)N(C2CCCCC2)C3)c1,inactive
20,Cn1c(NN)nc2sc3c(c2c1=O)CCC3,inactive
21,Cc1ccc(C)c(-n2c(SCC(=O)O)nc3sc4c(c3c2=O)CCCC4)c1,inactive
22,COc1ccccc1NC(=O)CSC1=Nc2ccccc2C2=NC(CC(=O)NCc3cccs3)C(=O)N12 (configuration not stated),inactive
23,Cc1oc2ccc(O)c(CN3CCC(C)CC3)c2c1C(=O)Nc1ccccc1,inactive
24,O=C(Nc1cccnc1)c1cc2cc(Br)ccc2oc1=O,inactive
25,CC(CCO)Nc1nc2c([nH]1)c(=O)n(C)c(=O)n2C (configuration not stated),inactive

row,SMILES,Potency
1,Cc1cc(C)c(OCC(=O)N/N=C/c2ccco2)c(C)c1,inactive
2,CC(=O)c1ccc(OC(NC(=O)Cc2ccccc2)C(Cl)(Cl)Cl)cc1 (configuration not stated),22.4 µM (active)
3,Cc1ccc(C)c(Cn2c(CCCNC(=O)C3CCCCC3)nc3ccccc32)c1,inactive
4,O=C(C1CC1)N1CCc2cc(Br)cc(S(=O)(=O)N3CCN(c4ccccc4F)CC3)c21,inactive
5,Cc1ccc(CNC(=O)CCc2c(C)nc3nc(CNC(=O)OC(C)(C)C)nn3c2C)cc1,inactive
6,CC(C)NS(=O)(=O)c1ccc(NC(=O)c2cccnc2)cc1,inactive
7,CCc1cccc(C)c1NS(=O)(=O)c1ccc(-c2cc(C)no2)s1,inactive
8,CCCc1[nH]nc2c1C(c1ccc(Br)s1)C(C#N)=C(N)O2 (configuration not stated),inactive
9,O=C(c1ccc(Br)cc1)N(Cc1cccs1)c1ccc(F)cc1,inactive
10,Cc1c(NC(=O)Nc2ccc(F)c(Cl)c2)c(=O)n(-c2ccccc2)n1C,inactive
11,CCCCc1nn2c(=O)cc(COC(=O)c3ccccc3NC(=O)C(C)(C)C)nc2s1,inactive
12,COc1ccc(C(=O)OCC(=O)N2CC(=O)Nc3ccccc32)cc1Br,inactive
13,NS(=O)(=O)c1ccc(NC(=O)COC(=O)c2ccco2)cc1,inactive
14,Cc1ccc(OCC(=O)Nc2ccccc2C(=O)NC2CC2)cc1C,35.5 µM (active)
15,CCOc1ccc(N(CC)C(=O)c2cc3c(=O)oc4ccccc4c3s2)cc1,inactive
16,COc1ccc(Cl)cc1-n1c(CCC(=O)O)ccc1-c1ccc(C)cc1,39.8 µM (active)
17,CCS(=O)(=O)C1=NSC2=NC(=O)/C(=C\c3ccc(OS(=O)(=O)c4ccccc4)cc3)C(=N)N21,inactive
18,Cc1ccc(C)c(Oc2c(C(F)(F)F)oc3c(CN4CCN(C)CC4)c(O)ccc3c2=O)c1,inactive
19,CCCCOc1ccc(C(C)(O)CCN2CCOCC2)cc1 (configuration not stated),inactive
20,COc1ccc(NC2=CC(=S)NC(C)(C)C2)cc1,35.5 µM (active)
21,COc1ccc(-c2nc3c4ccccc4n(CC(=O)Nc4ccc(C(C)=O)cc4)c(=O)n3n2)cc1,inactive
22,CCOC(=O)c1ccc(NC(=O)CC2C(=O)N(c3ccccc3)C(=O)N2Cc2cccs2)cc1 (configuration not stated),inactive
23,Cc1cc(OCC(=O)NCC2(N(C)C)CCCCC2)cc(C)c1Cl,inactive
24,Cc1cc(C)c(C#N)c(SCc2[nH]nc3c2C(c2ccccc2)C(C#N)=C(N)O3)n1 (configuration not stated),22.4 µM (active)
25,O=[N+]([O-])c1cc(C(F)(F)F)ccc1NN=C1CCCC1,inactive

row,SMILES,Potency
1,CC(C)c1ccc(O)c(CN2CCN(c3ccccc3)CC2)c1,inactive
2,COc1ccc(OC)c(C(c2nnnn2C(C)(C)C)N2CCc3ccccc3C2)c1 (configuration not stated),inactive
3,CC(C)c1cc(CN2CCOCC2)cc(C(C)C)c1O,3.98 µM (active)
4,CCSc1nc(O)c(C(c2cccc(OC)c2)c2c(O)nc(SCC)[nH]c2=O)c(=O)[nH]1,5.01 µM (active)
5,Cc1cc(NC(=O)CCS(=O)(=O)c2ccc(F)cc2)no1,17.8 µM (active)
6,CCn1c(=O)cc(SCC(=O)NCc2ccc3c(c2)OCO3)c2ccccc21,inactive
7,Cc1ccc(C)c(NC(=O)C2CCCN(S(=O)(=O)c3cn(C)cn3)C2)c1 (configuration not stated),inactive
8,CSc1ccccc1NC(=O)CCS(=O)(=O)c1nc(-c2cccs2)cc(C(F)(F)F)n1,12.6 µM (active)
9,CC1=C(C(=O)Nc2ccccc2Cl)C(c2cccs2)n2ncnc2N1 (configuration not stated),inactive
10,COc1ccc(NC(=O)CSc2nc(SC)ns2)c(OC)c1,inactive
11,CCc1ccc(CN(C)C(=O)CCc2nnc(-c3ccc(-c4ccccc4)cc3)o2)nc1,35.5 µM (active)
12,COc1ccc(-c2[nH]nc3c2C(c2ccncc2)C(C#N)=C(N)O3)cc1 (configuration not stated),inactive
13,S=C(Nc1cccnc1)Nc1ccccn1,inactive
14,COc1cc(Cl)c(NC(=O)CC(C)S(=O)(=O)c2cc3c(cc2C)NC(=O)CO3)c(OC)c1 (configuration not stated),inactive
15,COc1cccc(C(c2c(O)cc(C)n(Cc3ccco3)c2=O)N2CCN(c3ccccc3)CC2)c1 (configuration not stated),3.16 µM (active)
16,CC1CCCN(S(=O)(=O)c2ccc(C(=O)Nc3nnc(-c4ccncc4)o3)cc2)C1 (configuration not stated),inactive
17,Cc1cccc(CS(=O)(=O)c2ncc(Cl)c(C(=O)Nc3ccc(F)cc3)n2)c1,7.08 µM (active)
18,CCN(CCCNC(=O)c1cc(Nc2ccc(OC)cc2)nc2ccccc12)c1cccc(C)c1,inactive
19,CS(=O)(=O)C1=NN2C(=N)/C(=C\c3ccc(OCCOc4ccccc4)cc3)C(=O)N=C2S1,inactive
20,CCOC(=O)c1ccc(NC(=O)c2nc(SCc3ccc(F)cc3)ncc2Cl)cc1,inactive
21,Cc1nc2ccn(Cc3cccs3)c(=O)c2cc1C(=O)NCc1ccc(Cl)cc1,inactive
22,O=S(=O)(c1ccccc1)c1nc(-c2ccc(Cl)cc2Cl)oc1N1CCCCC1,inactive
23,COc1ccc(Cl)cc1NC(=O)C(C)Sc1nc2c(c(=O)[nH]1)CCCC2 (configuration not stated),inactive
24,CCc1ccc(NC(=O)Cn2c(=O)n(CCC(=O)NCc3ccc4c(c3)OCO4)c(=O)c3ccccc32)cc1,inactive
25,CC(NC(=O)CSc1nc2c(cc1C#N)CN(C)CC2)c1ccccc1 (configuration not stated),inactive

row,SMILES,Potency
1,CCc1ccc(-n2nc(C)c3c(C)cc(=O)n(CC(=O)Nc4ccc(F)cc4C)c32)cc1,inactive
2,COc1ccc(-c2nc(C)c(CCNC(=O)c3ccc(C(F)(F)F)cc3)s2)cc1OC,inactive
3,C/C=C(\C)C(=O)N1CC2(CC(c3cccc(NC(=O)CCCCC)c3)=NO2)C[C@@H]1C(N)=O (some centres not stated),inactive
4,CCc1ccc(N2C(=O)CN(S(=O)(=O)CC)CC2(C)C(=O)NC2CCCCC2)cc1 (configuration not stated),inactive
5,O=C(CCC(=O)N/N=C/c1ccc(Br)o1)N/N=C/c1ccc(Br)o1,35.5 µM (active)
6,Cc1cccc(S(=O)(=O)c2cn(Cc3ccccc3)c3cc(N4CCOCC4)c(F)cc3c2=O)c1,inactive
7,CCOc1ccc(CNC(=O)c2cc(=O)[nH]c3ccc(S(=O)(=O)N4CCCCC4)cc23)cc1,inactive
8,COc1ccccc1OCC(=O)Nc1ccccc1C(=O)NC1CC1,inactive
9,CCCN(CCC)C(=O)C(Cc1ccccc1)NS(=O)(=O)c1ccc2c(c1)c(=O)n(C)c(=O)n2C (configuration not stated),inactive
10,Cc1cc(C(=O)NNC(=S)Nc2ccccc2C)cs1,inactive
11,COc1ccc(NC(=S)NC2CCS(=O)(=O)C2)cc1 (configuration not stated),inactive
12,CN(Cc1ccccc1)C(=O)c1cn(C)c2ccc(S(=O)(=O)N(C)C3CCCCC3)cc2c1=O,inactive
13,Oc1c(Br)cc(/C=N/NC(=S)NCC2CCCO2)cc1Br (configuration not stated),2.51 µM (active)
14,COc1cccc(C(=O)NC2=NC(c3ccc(N(C)C)cc3)CC(=O)N2)c1 (configuration not stated),inactive
15,CCc1ccc2oc(-c3ccc(NC(=O)c4cc5ccccc5o4)cc3)nc2c1,inactive
16,Cc1ccccc1-c1nnc(SCC(=O)NCc2ccc3c(c2)OCO3)n1C,inactive
17,CCC(=O)Nc1ccccc1-c1nc2ccccc2n(CC(=O)Nc2ccc(C)c(C)c2)c1=O,inactive
18,CCCn1ccc2c(OCC(=O)NCc3ccc(F)cc3)cccc2c1=O,inactive
19,COc1ccc(Cl)cc1NC(=O)CSc1nc(-c2cccs2)cc(C(F)(F)F)n1,inactive
20,COc1ccc(NC(=O)CCCc2nnc3n(CCC(C)C)c(=O)c4sccc4n23)c(OC)c1,inactive
21,Cc1cc(NC(=O)CC(C)C)cc(-c2nc3ncccc3o2)c1O,inactive
22,CCN(CCCNC(=O)Cn1ncc2c([nH]c3ccccc32)c1=O)c1cccc(C)c1,inactive
